A549 tox: Nrf2 qHTS screen for inhibitors: counterscreen for cytotoxicity; Potency, µM (highest dose often 46 µM), without a hit: at the top dose activity change, negative = cytotoxicity, usual class: inhibitors; AID 504648, 2011; A549 ARE-Fluc cells, CellTiter-Fluor viability, 18-24 h; hit rate 0.16% among 390,000; note: % is set by controls: 0 for no effect and ±100 for the full control effect
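A549 ARE_Fluc cells in 5% FBS OPTI-MEM were exposed to compounds in concentration-response for 18-24 h at 37 deg C. Viability was read by CellTiter-Fluor fluorescence (Ex 405/Em 525) after 30 min, before the luciferase read.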
Nrf2 block: Nrf2 qHTS screen for inhibitors. A549 ARE-Fluc reporter, luciferase luminescence, 18-24 h. Potency, µM (top dose mostly 46 µM), without a hit: at the highest dose activity change, negative = inhibition, hits mostly inhibitors. hit rate 2.1% among 360,000. AID 504444, 2011; note: % is set by controls: 0 for no effect and ±100 for the full control effect; nearly all actives have a fitted effect of over 60% in size
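Quantitative HTS in A549 cells stably bearing an antioxidant response element-firefly luciferase construct. Inhibition of Nrf2-driven transcription was scored by luminescence after 18-24 h of compound exposure at 37 °C.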
Nrf2 ARE act: qHTS of Nrf2 Activators | AREc32 ARE-luciferase reporter (MCF7-derived line), luminescence, 24 h | Potency, µM (titrated, usually from 46.1 µM), for inactives: top-dose activation, most hits filed as activators | hit rate 0.31% among 410,000; note: % of control where 0% means no effect; nearly all actives have a fitted effect of over 65% in size
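Nrf2 activation is followed as ARE-luciferase induction in the AREc32 line after one day of compound treatment; luminescence is read with Steady-Glo.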
ELG1 DNA repair: qHTS screen for small molecules that inhibit ELG1-dependent DNA repair in human embryonic kidney (HEK293T) cells expressing luciferase-tagged ELG1; HEK293T ELG1-luciferase reporter, luminescence, 16 h; DNA damage induced by 5-fluorouridine; Potency, µM (titrated, usually from 46.1 µM), without a hit: at the highest dose activity change, negative = inhibition, usual class: inhibitors; hit rate 2.3% among 330,000; AID 504467, 2011; note: % is set by controls: 0 for no effect and ±100 for the full control effect; nearly all actives have a fitted effect of over 55% in size
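Cells (2,000 per well) received 5-fluorouridine plus test compound or DMSO and were incubated 16 hr at 37 °C, 5% CO2. Luciferase activity was read by luminescence 30 min after ONE-Glo addition; signal suppression marked inhibition of damage-induced ELG1 function.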
* = called active by the depositor; ? = inconclusive; nt = no result shown; ! = not active in a repeat; [ ] = remark or other dose. Rows were chosen to be rich in hits. Some 3.7% of all compounds tested hit in one or more screens of this group. Calls come from the whole dose curve; as a rule, active = well fitted curve in the direction sought with a large enough effect; inconclusive = small, poorly fitted or top-dose-only effect, or another doubt; inactive = no such curve, though single readings can be large; an effect the other way counts as inactive or inconclusive. Potency is the fitted concentration of half-maximal effect.

SMILES	A549 tox	Nrf2 block	Nrf2 ARE act	ELG1 DNA repair
c1nc(NCCc2cnc[nH]2)c2cc(-c3ccc4c(c3)OCO4)ccc2n1	-1.1%	7.8%	nt	nt
CN(C)c1ccc(C(=S)N2CCN(c3ccc([N+](=O)[O-])cc3)CC2)cc1	-4.5%	?	0.4%	-15.9%
COc1ccc(C(OC(=O)c2ccco2)C(=O)NC(C)(C)C)cc1OC (stereo not drawn)	9.1%	?	0.3%	nt
CCN(CC)C(=N)N1c2ccccc2CCC1C (stereo not drawn)	0.4%	0.6%	-0.3%	13.2%
Cc1cccc(S(=O)(=O)c2cn(Cc3ccc(F)cc3)c3cc(N4CCOCC4)c(F)cc3c2=O)c1	0.8%	nt	-1.5%	nt
CCC(Oc1ccccc1)C(=O)N1CCN(S(=O)(=O)c2ccccc2)CC1 (stereo not drawn)	4.8%	-6.9%	0.8%	-5.2%
COc1cccc(-c2csc(N3CCN(C(=O)NC45CC6CC(CC(C6)C4)C5)CC3)n2)c1	-5.2%	?	-0.2%	23.1µM*
CCN(CCNC(=O)C1CCN(Cc2nc(-c3cccc(Cl)c3)oc2C)CC1)c1ccccc1	-23.3%	6.4%	-0.3%	20.6µM*
CCCCN(CC)CCCNC(=O)CS(=O)(=O)Cc1nc(-c2ccc(C)cc2)oc1C	-18.7%	1.5%	5.5%	nt
COc1ccc(NC(=O)c2cc3n(n2)C(C(F)(F)F)CC(c2ccc4c(c2)OCO4)N3)cc1OC (stereo not drawn)	-26.2%	23.1µM*	-0.3%	?
COc1ccc(-c2csc(/C(C#N)=C\c3ccc(OC)c([N+](=O)[O-])c3)n2)cc1	10.8%	-23.1%	-0.5%	-13.1%
COc1ccc(NS(=O)(=O)c2ccc3c(c2)Cc2ccccc2-3)cn1	-19.7%	16.4µM*	-0.5%	?
CC(=O)N1c2ccc(S(=O)(=O)NCCC(=O)NC3CCCCCC3)cc2CC1C (stereo not drawn)	-3.9%	1.4%	-0.4%	-6.8%
CCC(=O)c1ccc2ncccc2c1	2.8%	16.7%	-0.7%	14.4%
Cn1cnc(S(=O)(=O)N2CCC(C(=O)Nc3ccc(OC(F)(F)F)cc3)CC2)c1	-17.2%	nt	-0.6%	nt
O=C(NC(=S)Nc1cccc2cccnc12)c1ccccc1	-2.2%	?	4.47µM*	0.0%
COc1ccccc1N=Cc1c(C)c(C#N)c2[nH]c3ccccc3n2c1=O	-17.5%	-24.2%	1.0%	5.4%
O=C(c1cc(C2CC2)nc2ccc(Br)cc12)N1N=C(C(F)F)CC1(O)C(F)F (stereo not drawn)	?	18.4µM*	-1.5%	-4.2%
COc1cccc(C2c3c(ncn(-c4cccc(C#N)c4)c3=N)Oc3ccc4ccccc4c32)c1 (stereo not drawn)	-0.7%	?	nt	nt
CC(C)[C@H](NC(=O)c1ccccc1F)C(=O)OCC(=O)NC1CC1	0.6%	7.6%	0.1%	19.3%
COc1ccc(-n2c(C(C)n3nc(C)c([N+](=O)[O-])c3C)n[nH]c2=S)cc1 (stereo not drawn)	-7.9%	-5.9%	-0.4%	?
CC(C)CC(=O)NC(=S)Nc1cccc(NC(=O)c2ccccc2)c1	-15.7%	14.6µM*	3.6%	?
N#C/C(=C\c1ccc(O)c([N+](=O)[O-])c1)c1nc2ccccc2s1	14.6µM*	?	8.1%	-16.4%
COc1ccc(CN(Cc2ccccc2)C(=O)c2ccccc2N)cc1COc1ccc(NC(C)=O)cc1	-2.4%	-9.9%	nt	nt
CCOC(=O)[C@]12CCCC=C1N(Cc1ccc(Cl)cc1Cl)C(=O)[C@H](CC(=O)N1CCOCC1)C2	nt	nt	-0.4%	nt
SMILES	A549 tox	Nrf2 block	Nrf2 ARE act	ELG1 DNA repair
O=C(OCc1ccccc1)/C(=C(\O)c1ccccc1Br)c1ccc(-c2ccccc2)cn1	-3.1%	7.9%	-0.2%	-2.3%
O=C(c1cc(-c2cccs2)nc2ccccc12)N1CCN(S(=O)(=O)c2ccccc2)CC1	-3.0%	3.0%	0.2%	16.4µM*
COc1cc2ncc(S(=O)(=O)c3ccccc3)c(N3CCCC(C)C3)c2cc1OC (stereo not drawn)	?	23.1µM*	-5.0%	18.3µM*
CC1=C(SCc2ccccc2)C(=O)c2ccccc2C1=O	-13.4%	-14.2%	-1.6%	nt
O=S(=O)(c1ccccc1)N1CCN(Cc2ccccc2C(F)(F)F)CC1	-1.6%	-9.1%	-0.3%	3.1%
CCOc1ccc(NC(=O)N(Cc2c[nH]c3ccccc23)C2CCCCCC2)cc1	1.4%	?	10.0%	nt
CCOC(=O)c1[nH]c(Cc2[nH]c(C(=O)OCC)c(C)c2CCC(=O)OC)c(CCC(=O)OC)c1C	nt	?	2.9%	18.4µM*
Cc1ccsc1CNC(=O)C1(C)CCCN1CC(C)C (stereo not drawn)	nt	nt	0.0%	nt
Cc1ccc(NC(=O)CC[C@H]2O[C@@H](n3cnc4c(NC(=O)c5ccccc5)ncnc43)[C@H](O)[C@@H]2O)cc1C	nt	nt	-0.9%	nt
Oc1cccc(C(Nc2nccs2)c2ccc3cccnc3c2O)c1 (stereo not drawn)	-23.1%	16.4µM*	-0.4%	?
COc1ccccc1OCCn1c(C)c(C=O)c2ccccc21	-14.5%	-7.1%	0.7%	11.6µM*
O=C(Nc1cccc(F)c1)C1CCN(S(=O)(=O)c2ccc3[nH]c4c(c3c2)CCCCC4)CC1	-29.7%	18.4µM*	-0.8%	nt
COc1cc(NC(=O)C2CCCN(S(=O)(=O)c3ccc4c(c3)CCCN4C(C)=O)C2)cc(OC)c1 (stereo not drawn)	1.5%	?	2.1%	9.2µM*
CCN(CC)c1ccc(C2C(C(N)=O)=C(C)Nc3nc(SCc4ccccc4Cl)nn32)cc1 (stereo not drawn)	-0.6%	-20.8%[9.27 µM]	-2.3%	nt
COc1ccc(-c2nc(SCC(=O)NCc3ccco3)c(-c3ccccc3)[nH]2)cc1OC	-5.8%	-4.7%	3.7%	9.2µM*
NC(=NCCCCCCN=C(N)/N=C(\N)Nc1ccc(Cl)cc1)/N=C(\N)Nc1ccc(Cl)cc1	?	23.1µM*!	-0.5%	-10.1%
Cc1ccc(Oc2ncccc2NC(=O)CC2(CC(=O)O)CCCC2)c2c1CCC2	0.5%	-2.8%	-0.1%	10.6%
CCC(C)Nc1nnnc2c1sc1nc3c(cc12)COC(C)(C)C3 (stereo not drawn)	-2.6%	-0.1%	0.4%	23.1µM*
O=C(OCc1nnc(-c2ccccc2)o1)c1ccc(Cl)cc1	1.2%	16.7%	-0.1%	4.3%
CC(C)(C)c1ccc(S(=O)(=O)/N=C2\C=C(NS(=O)(=O)c3ccccc3)C(=O)c3ccccc32)cc1	-3.7%	4.3%	-1.6%	?
O=C1C=C(N(CCO)Cc2ccccc2)c2ccccc2C1=O	23.1µM*	20.6µM*	-2.6%	8.2µM*
C=CCn1c(SCC(=O)Nc2c(C)n(C)n(-c3ccccc3)c2=O)nc2scc(-c3ccccc3)c2c1=O	4.6%	-4.9%	0.1%	23.1µM*
CC(C)(C)OC(=O)N1CCCC(C(=O)Nc2cccc(C(=O)NCc3ccccc3)c2)C1 (stereo not drawn)	6.7%	?	0.5%	nt
COc1ccc([N+](=O)[O-])cc1NC(=S)NC(NC(=O)C(c1ccccc1)c1ccccc1)C(Cl)(Cl)Cl (stereo not drawn)	?	14.6µM*	0.3%	-17.7%
Cc1cc(SCC#N)n2nc(C)c(-c3ccc(Cl)cc3)c2n1	-10.0%	?	0.2%	5.2%
CCc1ccc(-c2cc(C(F)(F)F)n3nc(C(=O)Nc4cnn(Cc5ccc(C)cc5)c4)cc3n2)s1	25.9µM*	8.2µM*	0.3%	?
